{"source": "paper PMC5540273", "about": "(PLoS ONE, 2017);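 further: KINOMEscan kinase panel screen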"}
{"tested_on": "PIM1", "settings": "concentration: 1 μM, replicates: in singlicate; n = 1", "units": {"%Inh": "%"}}
{"smiles": "Cl.Cl.NC(CNC(=O)c1cc(Br)c(-c2ccnc3[nH]ccc23)s1)c1ccccc1", "note": "(stereo not shown) [GSK1322949]", "%Inh": 40}
{"smiles": "Cl.Cl.NCC(NC(=O)c1cc(-c2cccnc2)c(-c2ccnc3[nH]ccc23)s1)c1ccccc1", "note": "(stereo not shown) [GSK1323434]", "%Inh": 16}
{"smiles": "CC(C)c1nc(-c2ccc(F)c(NS(=O)(=O)c3c(F)cccc3F)c2)c(-c2ccnc(Nc3ccc(N4CCOCC4)nc3)n2)s1", "note": "[GSK1804250]", "%Inh": 7}
{"smiles": "CC(=O)Nc1cn2nc(Oc3cccc(NC(=O)c4cccc(C(F)(F)F)c4)c3)ccc2n1", "%Inh": 9}
{"smiles": "COc1cc(Nc2nccc(N3CCC(NS(=O)(=O)c4ccc(NC(C)=O)cc4)CC3)n2)cc(OC)c1OC", "note": "[GSK1379825]", "%Inh": 0}
{"smiles": "Cn1cc(-c2cnc(N)c3c(-c4ccc5c(c4)CCN5C(=O)Cc4ccccc4)csc23)cn1", "note": "[GSK2593074]", "%Inh": 0}
{"smiles": "Cc1ccc(NC(=O)c2ccnc(N3CCCCC3)c2)cc1-c1ccc(C(=O)NCC2CC2)cc1", "note": "[GW775610]", "%Inh": 0}
{"smiles": "CCn1cnc2c(NCc3ccccc3)ncnc21", "note": "[SKF-96418]", "%Inh": 21}
{"smiles": "Cc1ccc(NC(=O)c2cccc(N3CCCCC3)c2)cc1-c1ccc(C(=O)NCC2CC2)cc1", "note": "[GSK1917008]", "%Inh": 15}
{"smiles": "COc1ccc(NC(=O)c2ccoc2)cc1-c1ccc(C(=O)NCC2CC2)cc1", "note": "[GW810437]", "%Inh": 0}
{"smiles": "COc1cccc(CC(=O)N2CCc3cc(-c4cn(C)c5ncnc(N)c45)ccc32)c1", "note": "[GSK2608899]", "%Inh": 19}
{"smiles": "CN1CCN(Cc2ccc(NC(=O)Nc3ccc(N(C)c4ccnc(Nc5ccc(CS(C)(=O)=O)cc5)n4)cc3)cc2)CC1.Cl", "note": "[GW827654]", "%Inh": 0}
{"smiles": "c1ccc(Oc2ccc(Nc3ccnc4cc(-c5ccc(CN6CCCCC6)o5)ccc34)cc2)nc1", "note": "[GW567143]", "%Inh": 0}
{"smiles": "CN(c1ccc(F)c(NC(=O)c2cccc(OC(C)(C)C#N)c2Cl)c1)c1ccc2nc(NC(=O)C3CC3)sc2n1", "%Inh": 0}
{"smiles": "CCOc1nccc(-c2c(-c3ccc(F)cc3)ncn2C2CCNCC2)n1", "note": "[SB-249175]", "%Inh": 0}
{"smiles": "CN(C)CCNS(=O)(=O)c1ccc(-c2ccnc3[nH]ccc23)cc1", "note": "[GSK977620]", "%Inh": 1}
{"smiles": "CC(C)(C)c1ccc(C(=O)Nc2cn3cc(-n4ccnc4)ccc3n2)cc1", "%Inh": 7}
{"smiles": "Cn1cc(-c2ccc3c(c2)CCN3C(=O)Cc2cc(F)cc(F)c2F)c2c(N)ncnc21", "note": "[GSK2634140]", "%Inh": 12}
{"smiles": "O=C(Nc1n[nH]c2nc(-c3ccccc3)ccc12)C1CC1", "note": "[SB-708999]", "%Inh": 0}
{"smiles": "O=C(Nc1n[nH]c2nc(-c3cccc(O)c3)ccc12)C1CC1", "note": "[SB-711805]", "%Inh": 11}
{"smiles": "CN(C)CCOc1ccc(-c2cc(-c3ccc(Cl)c(O)c3)c(-c3ccncc3)[nH]2)cc1.Cl.Cl", "note": "[SB-684387]", "%Inh": 22}
{"smiles": "Cc1cc(-c2c(-c3ccc(F)cc3)ncn2CCCN2CCOCC2)nc(N)n1", "note": "[SB-222517]", "%Inh": 11}
{"smiles": "CC(C)NCC(Cc1ccccc1)NC(=O)c1cc(Br)c(-c2ccnc3[nH]ccc23)s1.Cl.Cl", "note": "(stereo not shown) [GSK1383281]", "%Inh": 11}
{"smiles": "CNc1nccc(-c2ccc3c(N)n[nH]c3c2)n1", "note": "[GSK2206003]", "%Inh": 18}
{"smiles": "O=C(Nc1n[nH]c2nc(-c3ccccc3O)ccc12)C1CC1", "note": "[SB-711880]", "%Inh": 0}
{"smiles": "O=C1NC(=O)C(c2ccccc2Cl)=C1Nc1cccc(Cl)c1", "note": "[SB-342409]", "%Inh": 0}
{"smiles": "Cc1nn2c(=O)cc(N3CCO[C@H](C)C3)nc2n1Cc1cccc(Cl)c1Cl", "note": "[GSK2373693]", "%Inh": 10}
{"smiles": "CCNc1nccc(-c2c(-c3ccc(F)cc3)ncn2C2CCN(C)CC2)n1", "%Inh": 6}
{"smiles": "COC(=O)Nc1nc2ccc(Oc3ccc(CC(=O)Nc4cc(C(F)(F)F)ccc4F)cc3)cc2[nH]1", "note": "[GW680903]", "%Inh": 19}
{"smiles": "N#Cc1cnc2cc(-c3cnc(CNCCN4CCOCC4)s3)ccc2c1Nc1ccc(Oc2ccccc2)cc1", "note": "[GW664114]", "%Inh": 11}
{"smiles": "COc1cccc(C2=C(Nc3cccc(O)c3)C(=O)NC2=O)c1", "note": "[SB-390771]", "%Inh": 26}
{"smiles": "O=C(Nc1n[nH]c2cc(-c3cccs3)ccc12)C1CC1", "note": "[SB-731284]", "%Inh": 0}
{"smiles": "Cc1ccc(O)cc1Nc1ccnc2ccc(C(C)(C)C)cc12", "note": "[GW856805]", "%Inh": 37}
{"smiles": "Nc1cccc(-c2ccc3c(N)n[nH]c3c2)c1", "note": "[GSK2193613]", "%Inh": 11}
